The structures appear in SMILES notation. The panel holds about 79,000 compounds, 15% with a hit somewhere; the sample as a whole holds those more often. Values without a mark were called inactive. Active and inactive are the calls of the source. Rule as the data show it: active = growth inhibition above about 70%; inactive = the rest.

Assay [1] in a line: NCI Yeast Anticancer Drug Screen. Data for the rad50 strain (AID 155).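 Also: 0% = growth of vehicle-only cultures of the same strain.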 As to conditions: S. cerevisiae rad50 strain growth inhibition, stronger effect = higher value. Put shortly: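 Growth of the mutant yeast was measured after compound exposure and referenced to vehicle-treated cultures.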
Assay [2] in a line: NCI Yeast Anticancer Drug Screen. Data for the mec2-1 strain (AID 157). As to conditions: S. cerevisiae mec2-1 strain, stronger effect = higher value. The gist of the method:
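mec2-1 yeast strain, carrying an alteration in DNA damage repair or cell cycle control, was exposed to compounds; growth inhibition was measured relative to vehicle-treated controls.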

Assay [3] can be described thus: NCI Yeast Anticancer Drug Screen. Data for the sgs1 mgt1 strain (AID 161).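 Also: 0% = growth of cultures given vehicle only.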 As to conditions: S. cerevisiae sgs1 mgt1 strain, stronger effect = higher value. Put shortly: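 Growth of a repair-deficient yeast mutant was monitored after compound treatment and expressed as inhibition relative to vehicle-treated cultures.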
Assay [4] is described as follows: NCI Yeast Anticancer Drug Screen. Data for the cln2 rad14 strain (AID 165).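 Also: 0% = growth equal to vehicle treated cultures.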 As to conditions: S. cerevisiae cln2 rad14 strain, stronger effect = higher value. The gist of the method:
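Yeast carrying cln2 and rad14 alterations (cell cycle control and DNA damage repair) were exposed to compounds. Growth inhibition was measured against vehicle-treated controls.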

Assay [5] in a line: NCI Yeast Anticancer Drug Screen. Data for the bub3 strain (AID 167). As to conditions: S. cerevisiae bub3 mutant strain, stronger effect = higher value. The gist of the method: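 Whole-cell yeast assay. The mutant strain was incubated with compounds, and growth inhibition was determined by comparison with vehicle-treated cells.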
Assay [6] is described as follows: NCI Yeast Anticancer Drug Screen. Data for the mlh1 rad18 strain (AID 175). As to conditions: S. cerevisiae mlh1 rad18 strain growth inhibition, stronger effect = higher value. The gist of the method: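 Growth inhibition of the yeast strain was measured after compound exposure and expressed relative to vehicle-treated controls. The strain carries defined defects in DNA damage repair.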

Setting [7] is: at 5.0 µM (retest, dose inferred, filed as 0.5).
[8] abbreviates: at 50.0 µM (retest, dose inferred, filed as 5.0).

With `CC(C)(C)C(=O)OC(N)/C=C/c1ccccc1` (configuration not stated), the growth inhibition in assay [1] (setting [7]) was 21%; in assay [1] (setting [8]) it was 24%; in assay [1] (at 50.0 µM), 1.75%; in assay [2] (setting [7]) it was 15%; in assay [2] (setting [8]) it was 16%; in assay [2] (at 50.0 µM), -10.2%. For the same compound, the growth inhibition is 13% in assay [3] (setting [7]); -36% in assay [3] (setting [8]); 78.8% (active) in assay [3] (at 50.0 µM); 14% in assay [4] (setting [7]); -52% in assay [4] (setting [8]); 36.7% in assay [4] (at 50.0 µM). Further, the growth inhibition is 7% in assay [5] (setting [7]); -24% in assay [5] (setting [8]); 82.7% (active) in assay [5] (at 50.0 µM); 23% in assay [6] (setting [7]); 24% in assay [6] (setting [8]); -19.9% in assay [6] (at 50.0 µM).

As for `CC1=CC(=O)C=C(Br)C1=O`, the growth inhibition in assay [1] (setting [7]) is 18%; in assay [1] (setting [8]), 99% (active); in assay [1] (at 50.0 µM) it was 98.8% (active); in assay [2] (setting [7]), 12%; in assay [2] (setting [8]), 99% (active); in assay [2] (at 50.0 µM), 99.5% (active). The growth inhibition in assay [3] (setting [7]) is 6%; in assay [3] (setting [8]) it was 95% (active); in assay [3] (at 50.0 µM) it was 99.3% (active); in assay [4] (setting [7]), 2%; in assay [4] (setting [8]) it was 41%; in assay [4] (at 50.0 µM), 87.7% (active). The growth inhibition in assay [5] (setting [7]) is 11%; in assay [5] (setting [8]), 99% (active); in assay [5] (at 50.0 µM) it was 99.2% (active); in assay [6] (setting [7]), 13%; in assay [6] (setting [8]), 99% (active); in assay [6] (at 50.0 µM), 99.2% (active).

Take `CCOC(=O)C(=CCC1NCCc2c1[nH]c1ccccc21)C(=O)OCC` (configuration not stated): the growth inhibition in assay [1] (setting [7]) was 23%; in assay [1] (setting [8]) it was 93% (active); in assay [1] (at 50.0 µM) it was 91.2% (active); in assay [2] (setting [7]), 29%; in assay [2] (setting [8]), 97% (active); in assay [2] (at 50.0 µM) it was 91.7% (active). For the same compound, the growth inhibition is 29% in assay [3] (setting [7]); 63% in assay [3] (setting [8]); 93.5% (active) in assay [3] (at 50.0 µM); 28% in assay [4] (setting [7]); 59% in assay [4] (setting [8]); 92.2% (active) in assay [4] (at 50.0 µM). Further, the growth inhibition in assay [5] (setting [7]) is 30%; in assay [5] (setting [8]) it was 98% (active); in assay [5] (at 50.0 µM), 92.4% (active); in assay [6] (setting [7]) it was 41%; in assay [6] (setting [8]) it was 97% (active); in assay [6] (at 50.0 µM), 91.6% (active).

For the compound `CC(C)S(=O)(=O)ON1C(=O)c2ccc(N(C)C)cc2C1=O`, the growth inhibition is 14% in assay [1] (setting [7]); 35% in assay [1] (setting [8]); 91.7% (active) in assay [1] (at 50.0 µM); 14% in assay [2] (setting [7]); 33% in assay [2] (setting [8]); 81.8% (active) in assay [2] (at 50.0 µM). In addition, the growth inhibition is 16% in assay [3] (setting [7]); 34% in assay [3] (setting [8]); 61.3% in assay [3] (at 50.0 µM); 24% in assay [4] (setting [7]); 42% in assay [4] (setting [8]); 95.4% (active) in assay [4] (at 50.0 µM). Moreover, the growth inhibition in assay [5] (setting [7]) was 17%; in assay [5] (setting [8]), 48%; in assay [5] (at 50.0 µM), 73.4% (active); in assay [6] (setting [7]), 16%; in assay [6] (setting [8]), 40%; in assay [6] (at 50.0 µM), 97.5% (active).

As to `O=C1OC2(CCCCC2)OC(=O)C1=Cc1ccc([N+](=O)[O-])s1`, the growth inhibition in assay [1] (setting [7]) is 9%; in assay [1] (setting [8]) it was 99% (active); in assay [1] (at 50.0 µM), 56.1%; in assay [2] (setting [7]), 6%; in assay [2] (setting [8]) it was 100% (active); in assay [2] (at 50.0 µM), 27.4%. Also, the growth inhibition is 9% in assay [3] (setting [7]); 99% (active) in assay [3] (setting [8]); 99.8% (active) in assay [3] (at 50.0 µM); 4% in assay [4] (setting [7]); 61% in assay [4] (setting [8]); 10% in assay [4] (at 50.0 µM). Further, the growth inhibition is 0% in assay [5] (setting [7]); 99% (active) in assay [5] (setting [8]); 22.6% in assay [5] (at 50.0 µM); 14% in assay [6] (setting [7]); 99% (active) in assay [6] (setting [8]); 30.7% in assay [6] (at 50.0 µM).

As for `CCOC(=O)N/N=C/c1ccc(N(C)CCC#N)cc1`, the growth inhibition in assay [1] (setting [7]) is 7%; in assay [1] (setting [8]) it was 6%; in assay [1] (at 50.0 µM), -12%; in assay [2] (setting [7]), -3%; in assay [2] (setting [8]) it was 12%; in assay [2] (at 50.0 µM), -26.9%. Also, the growth inhibition in assay [3] (setting [7]) is -4%; in assay [3] (setting [8]), 4%; in assay [3] (at 50.0 µM) it was 55.2%; in assay [4] (setting [7]), 37%; in assay [4] (setting [8]), 17%; in assay [4] (at 50.0 µM), 5.5%. The growth inhibition in assay [5] (setting [7]) is 22%; in assay [5] (setting [8]), 15%; in assay [5] (at 50.0 µM), 1.1%; in assay [6] (setting [7]), 14%; in assay [6] (setting [8]) it was 24%; in assay [6] (at 50.0 µM), -3.6%.

As for `O=C(C[n+]1ccc2ccccc2c1)c1ccc2ccc3ccccc3c2c1`, the growth inhibition in assay [1] (setting [7]) is 5%; in assay [1] (setting [8]), 92% (active); in assay [1] (at 50.0 µM), 97.7% (active); in assay [2] (setting [7]), 0%; in assay [2] (setting [8]), 73% (active); in assay [2] (at 50.0 µM), 85.8% (active). Besides, the growth inhibition in assay [3] (setting [7]) was -3%; in assay [3] (setting [8]), 89% (active); in assay [3] (at 50.0 µM), 96% (active); in assay [4] (setting [7]), 1%; in assay [4] (setting [8]) it was 72% (active); in assay [4] (at 50.0 µM), 98.2% (active). In addition, the growth inhibition was -11% in assay [5] (setting [7]); 92% (active) in assay [5] (setting [8]); 93% (active) in assay [5] (at 50.0 µM); -4% in assay [6] (setting [7]); 99% (active) in assay [6] (setting [8]); 98.7% (active) in assay [6] (at 50.0 µM).

Turning to `CCOC(=O)C(CCOC)C(=O)OCC`, the growth inhibition in assay [1] (setting [7]) is 4%; in assay [1] (setting [8]), 81% (active); in assay [1] (at 50.0 µM) it was 73.3% (active); in assay [2] (setting [7]), 0%; in assay [2] (setting [8]), 30%; in assay [2] (at 50.0 µM), 70.9% (active). The growth inhibition in assay [3] (setting [7]) was 1%; in assay [3] (setting [8]), 46%; in assay [3] (at 50.0 µM) it was 43.9%; in assay [4] (setting [7]), 3%; in assay [4] (setting [8]), 65%; in assay [4] (at 50.0 µM), 41.8%. For the same compound, the growth inhibition in assay [5] (setting [7]) is 1%; in assay [5] (setting [8]) it was 48%; in assay [5] (at 50.0 µM) it was 95.7% (active); in assay [6] (setting [7]) it was 5%; in assay [6] (setting [8]), 72% (active); in assay [6] (at 50.0 µM), 43.6%.

Consider `O=Cc1c(Cn2ccnc2)c2cc([N+](=O)[O-])ccc2n1Cc1ccccc1`, for which the growth inhibition in assay [1] (setting [7]) is 5%; in assay [1] (setting [8]) it was 49%; in assay [1] (at 50.0 µM), 62.5%; in assay [2] (setting [7]), 4%; in assay [2] (setting [8]), 39%; in assay [2] (at 50.0 µM), 13.7%. The growth inhibition in assay [3] (setting [7]) is 6%; in assay [3] (setting [8]) it was 48%; in assay [3] (at 50.0 µM) it was 57.2%; in assay [4] (setting [7]) it was -2%; in assay [4] (setting [8]) it was -17%; in assay [4] (at 50.0 µM) it was 22.9%. For the same compound, the growth inhibition was -3% in assay [5] (setting [7]); -1% in assay [5] (setting [8]); 3.8% in assay [5] (at 50.0 µM); 8% in assay [6] (setting [7]); 64% in assay [6] (setting [8]); 68.5% in assay [6] (at 50.0 µM).

Source of the values: PubChem BioAssay (NCI).
